Measured values reported in PubChem BioAssay.
Several values for one entry are separate records, joined by “and”; a condition that tells them apart may be missing. Equal entries are not always repeated. Activity calls are given as the source filed them.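 How the source made its calls, unless noted: active means thallium flux through the channel raised or lowered by more than 3 SD from vehicle-only wells, actives on both sides; inactive means the rest.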

What was measured:
[1] = test system: Hepatitis C virus NS3 helicase; test: blockers of NS3h binding to DNA – biochemical, fluorescence polarization, NIH Clinical Collection, primary screen (AID 743270; call rule not given here); conditions: NS3 helicase binding to Cy5-dT15 DNA, stronger effect = higher value, concentration not given here
[2] = target: Single-stranded DNA-binding protein (Escherichia coli (strain K12)) (UniProt P0AGE0); test: SSB-ssDNA binding inhibitors – biochemical, fluorescence polarization, NIH Clinical Collection, counter-screen for HCV NS3 helicase inhibitor project (AID 743271; in the data active means inhibition above about 28%); conditions: E. coli SSB-DNA binding, stronger effect = higher value, concentration not given here
[3] = compounds distorting NS3 helicase fluorescence signal – biochemical, NIH Clinical Collection, artefact control for HCV NS3 helicase inhibitor project (AID 743272; call rule not given here;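 further: HCV NS3 helicase with a Cy5 labelled single stranded DNA probe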); conditions: fluorescence interference counterscreen, HCV NS3 helicase assay; stronger effect = lower value
[4] = Wnt pathway potentiators raising nuclear beta-catenin – imaging, WNT3A-conditioned medium, mouse C2C12, NPC library, primary screen (AID 1117326; in the data active means nuclear beta-catenin stimulation mostly above about 4.2%, no sharp cut-off; inactive means mostly below about 10%); conditions: stronger effect = higher value
[5] = stimulators of insulin release from INS-1E, primary screen, cell-based, 5 mM glucose, NPC library (AID 1117329;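 active means compound raises insulin release from rat beta cells at 5 mM glucose, no numeric limit stated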); conditions: rat INS-1E insulin secretion, at 10 µM, stronger effect = higher value
[6] = growth inhibition of GSK3B-pretreated HCT116 cells – cell-based, CellTiter-Glo, 0.2 to 20 µM (AID 1117336;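 active means compounds lowering colon cancer cell viability after pretreatment blocking the GSK3B kinase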); conditions: HCT116 viability after GSK3B inhibitor, at 20 µM, stronger effect = higher value
[7] = inhibition of endothelial tube formation, primary screen, imaging, VEGF stimulated, CD31 staining, tube area, NPC library (AID 1117340;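 active means compound that reduces growth-factor-driven endothelial tube area in a mixed cell culture, no cutoff stated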); conditions: VEGF-stimulated ADSC/ECFC co-culture, at 10 µM, stronger effect = higher value
[8] = GLP1 release stimulators, primary, NCI-H716, NPC library (AID 1117341;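 active means compound raises GLP1 secretion from the human gut endocrine cells, with no numeric limit stated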); conditions: NCI-H716 cells, at 10 µM, stronger effect = higher value
[9] = HCT116 colon cancer cell growth inhibition, primary screen, CellTiter-Glo luminescence, NPC library (AID 1117342;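 active means compounds that lower survival of HCT116 colon cancer cells in the luminescence readout, no numeric limit stated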); conditions: at 20 µM (top of the series)
[10] = reduced SW480 viability measured with CellTiter-Glo, NPC library, primary (AID 1117343;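 active means compounds that lower viability of the colon cancer cells in the luminescence readout, with no numeric limit stated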); conditions: CellTiter-Glo luminescence; at 20 µM (top of the series)
[11] = NPC library primary testing for decreased DLD-1 cell viability via CellTiter-Glo (AID 1117346;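 active means compounds that lower survival of DLD-1 colon cancer cells in the luminescence readout, no cutoff given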); conditions: DLD-1 viability, CellTiter-Glo luminescence; at 20 µM (top of the series)
[12] = target: 6-phosphogluconate dehydrogenase, decarboxylating (Homo sapiens) (UniProt P52209); test: inhibition of human phosphogluconate dehydrogenase – biochemical, recombinant enzyme, NADPH absorbance, primary screen (AID 1159550;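 active means at least 20% inhibition of 6-phosphogluconate dehydrogenase activity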); conditions: recombinant 6PGD, NADPH absorbance 341 nm; at 10 µM; stronger effect = higher value
[13] = EMT-state selective cytotoxicity in co-culture – imaging, PC-3E GFP, TEM4-18 mCherry, primary screen (AID 1345086;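 active means compounds killing one labelled cell type while sparing the other, by normalised counts and ratio limits, not self-fluorescent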;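 on all read-outs here: cells exposed to compound for 72 h before imaging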;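 on red/green cell ratio (normalised): normalised mesenchymal count divided by normalised epithelial count so high means epithelial killing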); conditions: PC-3E GFP / TEM4-18 mCherry co-culture, imaging cell counts, at 1 µM; for red/green cell ratio (normalised): actives lie on both sides, counts scaled to control wells, 1 = unselective
[14] = MELAS cybrid and Rieske KO viability enhancers – cell-based, MELAS cybrids, Rieske KO mouse fibroblasts, CellTiter-Glo, primary screen (AID 1508586;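 active means mean z-score across replicates of 1.96 or higher in either the MELAS or the Rieske mutant cell line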;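 further: z relative to plate mean and SD of compound and empty wells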); conditions: low glucose
[15] = target: NAD(+) hydrolase SARM1 (Homo sapiens) (UniProt Q6SZW1); test: blocking NAD cleavage by SARM1 SAM-TIR – cell lysate, NAD-Glo luminescence (AID 1508614;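 active means compound whose remaining NAD level is above about 45 nM, limit read from the data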); conditions: SAM-TIR HEK293T lysate NADase, at 1 µM, stronger effect = higher value
[16] = target: Mitogen-activated protein kinase 7 (Homo sapiens) (UniProt Q13164); test: Gal4-ERK5 driven luciferase induction – cell-based, HTS, primary screen (AID 1508626;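 active means luciferase signal above three times the same-plate solvent-only control wells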;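 further: luciferase driven by Gal4-ERK5 fusion binding five Gal4 sites before minimal TATA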); conditions: HeLa Gal4-ERK5 transactivation, 18 h, at 5 µM, stronger effect = higher value
F380Y = test: BK channel mutant inhibitors and activators – cell-based, U2OS BacMam, thallium flux, beta subunits, selectivity assay, profiling panel (AID 1259406); conditions: U2OS BacMam BK variants, at 30 µM;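 further: initial slope of Thallos dye fluorescence rise after thallium is added; log ratio against the mean of 0.3% DMSO vehicle wells on the same plate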
F380Y/beta2Delta = test: as above; conditions: U2OS BacMam BK variants, at 30 µM
[17] = target: Calcium-activated potassium channel subunit alpha-1 (Homo sapiens) + Leucine-rich repeat-containing protein 26 (Homo sapiens) (UniProt Q12791+Q2I0M4); test: as above; conditions: U2OS BacMam BK variants, F380Y/Slo1WT/gamma1, at 30 µM
[18] = viability loss with induced miR-34 in A549 – imaging, A549 dox-inducible miR-34, nuclei and caspase counts, primary screen (AID 1347080;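 active means compounds whose cell count with miR-34 switched on is under 0.7 times the count with it off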); conditions: A549 miR-34 inducible, Hoechst nuclei count, 48 h; stronger effect = lower value; cell number ratio, induced over uninduced
[19] = measured here: epithelial PC-3E GFP cell survival
[20] = measured here: mesenchymal TEM4-18 mCherry cell survival
[21] = MELAS cybrid survival, CellTiter-Glo 48 h, stronger effect = higher value
[22] = Rieske KO mouse fibroblast survival, CellTiter-Glo 72 h

Sequence of Mitogen-activated protein kinase 7 (Homo sapiens) (Q13164 whole entry, looked up, the tested form may be a part): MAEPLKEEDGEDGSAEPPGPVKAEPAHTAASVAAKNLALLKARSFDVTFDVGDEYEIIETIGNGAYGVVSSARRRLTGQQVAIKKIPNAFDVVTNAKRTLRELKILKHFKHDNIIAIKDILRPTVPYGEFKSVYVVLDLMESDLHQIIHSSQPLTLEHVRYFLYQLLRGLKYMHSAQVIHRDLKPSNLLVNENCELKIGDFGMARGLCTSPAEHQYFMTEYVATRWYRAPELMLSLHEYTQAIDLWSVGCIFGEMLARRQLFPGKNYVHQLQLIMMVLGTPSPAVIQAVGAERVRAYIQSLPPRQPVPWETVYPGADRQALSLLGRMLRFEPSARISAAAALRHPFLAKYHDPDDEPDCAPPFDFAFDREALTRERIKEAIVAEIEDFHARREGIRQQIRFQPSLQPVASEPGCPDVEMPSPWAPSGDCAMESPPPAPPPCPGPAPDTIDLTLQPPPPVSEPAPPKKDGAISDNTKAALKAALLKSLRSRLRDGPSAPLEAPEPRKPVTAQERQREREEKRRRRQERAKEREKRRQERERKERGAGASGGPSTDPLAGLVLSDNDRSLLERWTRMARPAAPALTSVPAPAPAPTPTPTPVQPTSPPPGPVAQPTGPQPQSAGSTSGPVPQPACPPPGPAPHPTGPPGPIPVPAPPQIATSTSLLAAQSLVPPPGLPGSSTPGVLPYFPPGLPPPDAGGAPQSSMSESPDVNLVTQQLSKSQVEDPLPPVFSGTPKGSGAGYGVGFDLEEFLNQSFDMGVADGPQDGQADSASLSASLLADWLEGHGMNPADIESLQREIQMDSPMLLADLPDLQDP
Sequence of 6-phosphogluconate dehydrogenase, decarboxylating (Homo sapiens) (P52209 whole entry, looked up): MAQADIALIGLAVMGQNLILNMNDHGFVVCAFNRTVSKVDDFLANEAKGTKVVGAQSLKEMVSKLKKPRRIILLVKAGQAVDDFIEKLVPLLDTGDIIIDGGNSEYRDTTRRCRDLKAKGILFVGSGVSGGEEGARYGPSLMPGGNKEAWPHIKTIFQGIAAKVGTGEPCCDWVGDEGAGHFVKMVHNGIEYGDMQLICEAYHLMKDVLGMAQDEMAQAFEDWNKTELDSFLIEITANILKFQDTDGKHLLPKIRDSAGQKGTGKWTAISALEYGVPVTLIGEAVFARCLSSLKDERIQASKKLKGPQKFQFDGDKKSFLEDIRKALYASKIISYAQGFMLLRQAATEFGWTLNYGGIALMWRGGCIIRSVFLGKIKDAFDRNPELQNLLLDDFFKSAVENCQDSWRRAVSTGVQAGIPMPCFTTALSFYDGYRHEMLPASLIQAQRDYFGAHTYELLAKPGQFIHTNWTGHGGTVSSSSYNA
Sequence of NAD(+) hydrolase SARM1 (Homo sapiens) (Q6SZW1 whole entry, looked up, the tested form may be a part): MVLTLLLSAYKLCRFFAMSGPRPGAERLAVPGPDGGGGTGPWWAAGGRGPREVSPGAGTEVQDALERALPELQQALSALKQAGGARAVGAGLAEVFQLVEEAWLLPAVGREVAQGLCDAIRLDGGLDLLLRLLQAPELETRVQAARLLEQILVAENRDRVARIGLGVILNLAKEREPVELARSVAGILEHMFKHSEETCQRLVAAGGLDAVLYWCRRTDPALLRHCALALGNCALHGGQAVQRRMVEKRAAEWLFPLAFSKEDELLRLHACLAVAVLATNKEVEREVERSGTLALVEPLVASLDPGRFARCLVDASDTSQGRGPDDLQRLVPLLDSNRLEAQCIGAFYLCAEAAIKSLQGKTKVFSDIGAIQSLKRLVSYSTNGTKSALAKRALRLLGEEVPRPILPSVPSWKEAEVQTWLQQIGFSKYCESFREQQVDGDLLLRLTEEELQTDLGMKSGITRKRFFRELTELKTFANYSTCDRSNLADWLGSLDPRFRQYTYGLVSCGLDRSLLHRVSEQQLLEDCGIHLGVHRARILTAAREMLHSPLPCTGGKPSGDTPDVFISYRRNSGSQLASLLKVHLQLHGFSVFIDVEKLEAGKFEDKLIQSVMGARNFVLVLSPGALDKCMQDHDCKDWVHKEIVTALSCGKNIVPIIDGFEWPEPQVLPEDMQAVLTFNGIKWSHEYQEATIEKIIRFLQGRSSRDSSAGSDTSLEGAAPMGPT
Sequence of Calcium-activated potassium channel subunit alpha-1 (Homo sapiens) + Leucine-rich repeat-containing protein 26 (Homo sapiens) (Q2I0M4 whole entry, looked up, one chain of several): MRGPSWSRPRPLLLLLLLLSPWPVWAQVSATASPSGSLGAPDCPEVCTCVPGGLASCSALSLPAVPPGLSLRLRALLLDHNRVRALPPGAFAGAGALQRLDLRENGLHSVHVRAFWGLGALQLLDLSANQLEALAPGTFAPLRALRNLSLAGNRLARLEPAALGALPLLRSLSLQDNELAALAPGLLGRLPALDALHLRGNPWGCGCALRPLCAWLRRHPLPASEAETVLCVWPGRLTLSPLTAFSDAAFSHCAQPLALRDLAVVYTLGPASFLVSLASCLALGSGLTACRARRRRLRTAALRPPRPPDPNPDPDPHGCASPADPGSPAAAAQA

CN(C)CCOC(C)(c1ccccc1)c1ccccn1 (configuration not stated)
1.53: normalised cell number [13, 20]
1.38: normalised cell number [13, 19]
-0.9%: nuclear beta-catenin stimulation ([4]; stimulation, at 2 µM)
inactive: inhibition [1] -0.4% | inhibition [2] -0.87% | fluorescence ratio [3] 1.06 | nuclear beta-catenin stimulation ([4]; at 10 µM) 1.1% | insulin secretion stimulation [5] 11.2% | viability decrease [6] 7.4% | tube area decrease [7] -15.5% | GLP1 secretion stimulation [8] 1% | inhibition of viability [9] 22.7% | viability decrease (inhibition) [10] 28.1% | viability decrease (inhibition) [11] -4.8% | inhibition [12] 1.67% | red/green cell ratio (normalised) [13] 1.11 | z-score [14, 21] 0.438 and -0.212 and 0.265 | remaining NAD [15] 10 nM | luciferase signal [16] 124 AU | log fold change Tl+ flux (F380Y) -0.0291 | log fold change Tl+ flux (F380Y/beta2Delta) -0.0218 | log fold change Tl+ flux [17] -0.0144
-0.4 and -0.135 and 0.109: z-score [14, 22]

CC(C)NCC(O)c1cc(O)cc(O)c1 (configuration not stated)
1.2: normalised cell number [13, 20]
inactive: inhibition [1] -5% | inhibition [2] -4.29% | fluorescence ratio [3] 1.02 | nuclear beta-catenin stimulation ([4]; at 10 µM) 1.6% | insulin secretion stimulation [5] 1.2% | viability decrease [6] 6% | tube area decrease [7] 3.6% | GLP1 secretion stimulation [8] 2.2% | inhibition of viability [9] -11.2% | viability decrease (inhibition) [10] -1.6% | viability decrease (inhibition) [11] -9.9% | inhibition [12] -6.42% | red/green cell ratio (normalised) [13] 1.18 | fold change [18] 1.13 and 0.914 and 0.836 | z-score [14, 21] 0.509 | remaining NAD [15] 10 nM | luciferase signal [16] 92 AU | log fold change Tl+ flux (F380Y) -0.0466 | log fold change Tl+ flux (F380Y/beta2Delta) 0.0418 | log fold change Tl+ flux [17] 0.0135
1.02: normalised cell number [13, 19]
0.459: z-score [14, 22]
0.9%: nuclear beta-catenin stimulation ([4]; stimulation, at 2 µM)

CCCNC(C)C(=O)Nc1ccccc1C (configuration not stated)
inactive: inhibition [1] -4.09% | inhibition [2] -0.48% | fluorescence ratio [3] 0.97 | nuclear beta-catenin stimulation ([4]; at 10 µM) 2.8% | insulin secretion stimulation [5] -0.2% | viability decrease [6] -19.3% | tube area decrease [7] -7.6% | GLP1 secretion stimulation [8] -2.8% | inhibition of viability [9] -6.47% | viability decrease (inhibition) [10] 14.5% | viability decrease (inhibition) [11] -13.2% | inhibition [12] 10.3% | red/green cell ratio (normalised) [13] 1.41 | z-score [14, 21] 0.649 and 0.0198 and 0.84 | remaining NAD [15] 10 nM | luciferase signal [16] 232 AU | log fold change Tl+ flux (F380Y) 0.0152 | log fold change Tl+ flux (F380Y/beta2Delta) 0.0464 | log fold change Tl+ flux [17] -0.0185
0.2%: nuclear beta-catenin stimulation ([4]; stimulation, at 2 µM)
-0.309 and -0.0551 and 0.281: z-score [14, 22]
0.93: normalised cell number [13, 19]
1.32: normalised cell number [13, 20]

CCCNC(=O)NS(=O)(=O)c1ccc(Cl)cc1
inactive: inhibition [1] -2.27% | inhibition [2] 1.05% | fluorescence ratio [3] 0.96 | nuclear beta-catenin stimulation ([4]; at 10 µM) 4.6% | insulin secretion stimulation [5] 1.5% | viability decrease [6] 4.6% | tube area decrease [7] -1.2% | GLP1 secretion stimulation [8] 6.4% | inhibition of viability [9] 2.7% | viability decrease (inhibition) [10] -4.3% | viability decrease (inhibition) [11] -8.8% | inhibition [12] 14.6% | red/green cell ratio (normalised) [13] 1.2 | z-score [14, 21] -0.244 and -0.535 | remaining NAD [15] 10 nM | log fold change Tl+ flux (F380Y) -0.0312 | log fold change Tl+ flux (F380Y/beta2Delta) -0.00553 | log fold change Tl+ flux [17] -0.0083
active: luciferase signal [16] 276 AU
-0.188 and -0.232: z-score [14, 22]
1.29: normalised cell number [13, 20]
1.08: normalised cell number [13, 19]
8.3%: nuclear beta-catenin stimulation ([4]; stimulation, at 2 µM)

CC(N=C(NC#N)Nc1ccncc1)C(C)(C)C (configuration not stated)
1.72: normalised cell number [13, 20]
1.21: normalised cell number [13, 19]
-1.6%: nuclear beta-catenin stimulation ([4]; stimulation, at 2 µM)
inactive: inhibition [1] -0.22% | inhibition [2] 1.97% | fluorescence ratio [3] 0.95 | nuclear beta-catenin stimulation ([4]; at 10 µM) -0.6% | insulin secretion stimulation [5] 2.1% | viability decrease [6] -8.9% | tube area decrease [7] -9.6% | GLP1 secretion stimulation [8] -3.6% | inhibition of viability [9] 12.1% | viability decrease (inhibition) [10] -10.1% | viability decrease (inhibition) [11] 5.8% | inhibition [12] -10.6% | red/green cell ratio (normalised) [13] 1.42 | z-score [14, 21] 0.121 and 0.328 | remaining NAD [15] 10 nM | luciferase signal [16] 64 AU | log fold change Tl+ flux (F380Y) -0.0323 | log fold change Tl+ flux (F380Y/beta2Delta) 0.0089 | log fold change Tl+ flux [17] -0.0269
-0.266 and 0.371: z-score [14, 22]

CSc1ccc2c(c1)N(CCC1CCCCN1C)c1ccccc1S2 (configuration not stated)
0.88: normalised cell number [13, 19]
0.96: normalised cell number [13, 20]
inactive: inhibition [1] -5% | inhibition [2] 0.29% | fluorescence ratio [3] 0.85 | nuclear beta-catenin stimulation ([4]; at 10 µM) 22.9% | insulin secretion stimulation [5] 5.6% | GLP1 secretion stimulation [8] 12.4% | inhibition [12] -1.24% | red/green cell ratio (normalised) [13] 1.09 | remaining NAD [15] 10 nM | luciferase signal [16] 40 AU | log fold change Tl+ flux (F380Y) 0.0395 | log fold change Tl+ flux [17] 0.0351
1.6%: nuclear beta-catenin stimulation ([4]; stimulation, at 2 µM)
-1.63 (inactive) and -1.09: z-score [14, 21]
active: viability decrease [6] 110% | tube area decrease [7] 103% | inhibition of viability [9] 112% | viability decrease (inhibition) [10] 133% | viability decrease (inhibition) [11] 101% | log fold change Tl+ flux (F380Y/beta2Delta) 0.193
0.0893 and 2.14: z-score [14, 22]

CC(=O)Nc1nnc(S(N)(=O)=O)s1
0.11: z-score [14, 22]
0.92: normalised cell number [13, 19]
-0.2%: nuclear beta-catenin stimulation ([4]; stimulation, at 2 µM)
1.17: normalised cell number [13, 20]
inactive: inhibition [1] -1.36% | inhibition [2] -2% | fluorescence ratio [3] 0.98 | nuclear beta-catenin stimulation ([4]; at 10 µM) 0.1% | insulin secretion stimulation [5] -1.1% | viability decrease [6] -1.8% | tube area decrease [7] -16.7% | GLP1 secretion stimulation [8] 1.4% | inhibition of viability [9] 1.7% | viability decrease (inhibition) [10] 31.5% | viability decrease (inhibition) [11] 6.2% | inhibition [12] -4.83% | red/green cell ratio (normalised) [13] 1.26 | z-score [14, 21] -0.627 | remaining NAD [15] 10 nM | luciferase signal [16] 44 AU | log fold change Tl+ flux (F380Y) 0.0439 | log fold change Tl+ flux (F380Y/beta2Delta) 0.0368 | log fold change Tl+ flux [17] -0.0199
